# According to ChEMBL document CHEMBL4513216, “Probing the Open Global Health Chemical Diversity Library for Multistage-Active Starting Points for Next-Generation Antimalarials” (ACS Infect Dis, 2020):
# Hit rate of the full screen: of about 65,000 compounds, about 2,100 (3.2%) showed an effect of 50% or more. The median lay at about -52%. Only a selection was taken, and strong results are over-represented in it overall.
# Tested on: Plasmodium falciparum
# Assay: Screen against P. falciparum Asexual Blood Stage (ABS), at 5uM
# Format: functional, Dd2
# Settings: tested at 5 uM
row,Structure (SMILES),INHIBITION
1,O=c1oc(-c2cccs2)nn1CC(O)c1ccc2c(c1)CCC2 (stereo unspecified),-20%
2,CNC(=O)C1CCN(C(=O)CCn2cccn2)CC1,-104%
3,CN(C)C[C@@H]1CCC[C@@H]2CN(c3ncccn3)C[C@@H]21,44.8%
4,COc1ccccc1N1CCC(CNCc2cccc(C#N)c2)C1 (stereo unspecified),3.2%
5,CC(C)(C)n1ncc2c1CCCC2NCc1ccc2c(c1)CCO2 (stereo unspecified),-0.776%
6,COc1ccc(CNC2CCN(c3ccccc3)C2)c(OC)c1OC (stereo unspecified),55.2%
7,CC(C)c1nc(CN2CCCC2Cn2cncn2)no1 (stereo unspecified),-59.5%
8,CC(=O)N1CCC(c2nc3ccc(-c4cccc(F)c4)cn3n2)CC1,-83.5%
9,CNc1nccnc1C1CN(C(=O)c2c[nH]cn2)CCO1 (stereo unspecified),-87.7%
10,CN(C)CCOCc1nnc2n1CCN(Cc1ccc(F)cc1)CC2,-137%
11,Cc1ccsc1CN1CCc2c(nc(N3CCCCC3C)[nH]c2=O)C1 (stereo unspecified),-14.7%
12,COc1ccc(-c2csc3c2c(N)nc(=O)n3CCN(C)C)cc1,-27.7%
13,CC(=O)N1CCCC1c1cccc(Cc2ccccc2F)n1 (stereo unspecified),-89.4%
14,O=C(CCC(F)(F)F)N1CCCC(CO)(CC2CC2)C1 (stereo unspecified),-11.2%
15,COCCN(CC1CCCN(C2Cc3ccccc3C2)C1)C(=O)CO (stereo unspecified),59.9%
16,O=C1N(Cc2cccc(F)c2)CCC12CCN(c1ccccn1)CC2,50.6%
17,c1cc(C2CCN(c3ncnc4c3CCNCC4)CC2)ccn1,27.2%
18,CN1CCOCC2(CCCN(C(=O)c3ccc(-n4cccc4)cc3)C2)C1 (stereo unspecified),28.9%
19,Cn1nc(CN2CCCC2)c2c1CN(c1cnccn1)CC2,-56%
20,Cc1nc(CCCNC(=O)Nc2cc(F)cc(F)c2)n[nH]1,0.825%
21,Cc1csc2c(N3CCC(NCCCc4cnn(C)c4)CC3)ncnc12,-10.6%
22,COc1ccccc1N1CCC(CNCc2c(C)nn(C)c2OC)C1 (stereo unspecified),53.5%
23,CNC(=O)CN1CCOCC12CCN(C(=O)c1ccc(C)cc1)CC2,-78%
24,Cc1ccc(-n2ncc3c2CCCC3N)cc1C (stereo unspecified),7.06%
25,COCCN1CCN(CCCS(C)(=O)=O)CC1C (stereo unspecified),-42.5%
26,Cc1nc(C)n(CC2CCCN2CC(=O)Nc2c(C)n[nH]c2C)n1 (stereo unspecified),35%

row,Structure (SMILES),INHIBITION
1,CC(C(=O)N1CCCN(Cc2ccc(C#N)cc2)CC1)n1ccnc1 (stereo unspecified),-20.3%
2,c1cnn(CCNCCCOc2ccc3c(c2)OCO3)c1,23.5%
3,CN1CCC(c2cccc(Cc3ccccc3)n2)CC1,3.76%
4,O=C(O)c1cc2c(nc1-c1ccoc1)CCN(CC1CCOC1)CC2 (stereo unspecified),-108%
5,CCn1cc(-c2cc(-c3cc(CC(=O)O)cs3)nc(N)c2C#N)c(C)n1,-125%
6,O=C(c1ccccc1)N1CCCn2c(CN3CCCCC3)nnc2C1,-94.3%
7,CCCc1nc(C(C)(C)NC(=O)C2CC(=O)N(CC)C2)no1 (stereo unspecified),-33.1%
8,CCCn1ncc(CN2C[C@@H]3CCCN3C[C@H]2CCSC)c1C,-62.1%
9,CSc1ccc(C(CN)N2CCc3sccc3C2)cc1 (stereo unspecified),9.08%
10,CC1(C)CN(CCC(=O)NCc2cccc(Cl)c2)CC[C@]1(C)O,53.1%
11,COC1CCN(CCNC(=O)NC(C)c2cccc(Cl)c2)CC1 (stereo unspecified),23.9%
12,CN(C)C(=O)CN1CCC2(COCc3cnc(-c4ccccc4)nc32)C1 (stereo unspecified),-24.6%
13,O=C(Cn1nc(-c2ccc(F)cc2)oc1=O)NCc1ccc(F)cc1,-11.2%
14,CCc1c(C)sc2ncnc(N3C[C@H](O)[C@@H](N4CCCC4)C3)c12,62%
15,Cc1ncccc1NC(=O)c1nc2c(n1C)CCN(C(=O)C1CC1)C2,-117%
16,c1cc(-c2cn3nccc3nc2C2CCCCC2)nc(N2CCCC2)n1,3.54%
17,COc1ccc(C[C@H]2CN(c3nnc(C)s3)CC[C@H]2OC)cc1,-2.98%
18,O=C(N1CCc2ccccc2CC1)C1(O)Cc2ccccc2C1,58.7%
19,COc1cccc(OCCc2nc3c(cc2C(N)=O)CCC3)c1,-58.5%
20,COc1ccc(CNCCc2cc(F)cc3c2OCOC3)cc1O,37%
21,c1cncc(COCC2CC[C@H]3[C@H](CCN3CC3CCOCC3)O2)c1 (stereo partly specified),-5.45%
22,O=C(Nc1cccc2c1CCCC2)c1cccnc1N1CCCNCC1,53.6%
23,O=C(c1ccco1)N1CCCC(c2cc(C(F)(F)F)n3ncnc3n2)C1 (stereo unspecified),4.5%
24,CCNC(=O)NC(=O)CN1CCC(c2cccc(F)c2)C1 (stereo unspecified),-4.74%
25,CSCc1ccc(CNC2CCCN(c3ccc(C)nn3)C2)o1 (stereo unspecified),-38.5%
26,OCCC1CN(c2nc(-c3ccncc3)nc3c2CCNCC3)CCO1 (stereo unspecified),-97.5%

row,Structure (SMILES),INHIBITION
1,Cc1ccc([C@]2(O)CC[C@H]3CN(Cc4ccc(Cl)cc4Cl)C[C@H]32)nc1,66.6%
2,CN1CCOC(CNC(=O)C2(c3ccccc3)CCC2)C1 (stereo unspecified),-66.7%
3,OCCN1CCC2(CCc3cc(-c4ccoc4)ccc32)CC1,61.2%
4,COCCNC(=O)C1(Cc2ccccc2-c2ccncc2)CCOCC1,-10.1%
5,Cc1cc(C2CCCN(C(=O)COc3cccc(F)c3)C2)n[nH]1 (stereo unspecified),-49.4%
6,COc1ccc2nnc(CCCC(=O)NCc3ccccc3OC)n2n1,-64.6%
7,Nc1cc(-c2c[nH]nc2C2CCN(C(=O)C3CCCC3)C2)ccn1 (stereo unspecified),-27.3%
8,Cn1cc([C@@H]2CN(S(=O)(=O)c3ccccc3F)C[C@H]2N)c2ccncc21,63.4%
9,CCn1cc(CN2CCCC(c3[nH]ncc3-c3ccc(F)cc3)C2)cn1 (stereo unspecified),60.9%
10,Cc1c(Cl)cccc1S(=O)(=O)N1CCC(S(=O)(=O)c2nncn2C)CC1,-68.7%
11,O=C1CC[C@H]2[C@H](CCN2C(=O)C2CCOC2)N1Cc1ccncc1 (stereo partly specified),-87.6%
12,Cc1cnc(N2CCC3(CC2)CC3CN(C)Cc2cccnc2)nc1 (stereo unspecified),-28%
13,Cn1cnc2c1CCN(Cc1csc(-c3ccco3)n1)C2,51.3%
14,FC(F)c1nnc2ccc(N3CCC4(CCOC4)C3)nn12 (stereo unspecified),-52.7%
15,c1ncn(Cc2nnc(C3CCN(CC4CC4)CC3)n2C2CC2)n1,-88.1%
16,CNC(=O)C1CCC2(CCN(c3nncs3)CC2)CO1 (stereo unspecified),-79.1%
17,Cc1c(C)n(Cc2ccccn2)c2nc3c(c(N)c12)CCCCC3,23.7%
18,CN(C)c1ncccc1CNC(=O)N1CCCC1CN1CCCC1 (stereo unspecified),-122%
19,Nc1nnnn1NCc1ccccc1C(F)(F)F,-13.1%
20,O=C1NCCCc2[nH]c(Cc3cccc(Cl)c3)nc21,-167%
21,O=C(c1ncoc1C1CC1)N1CCCN(CCCc2ccccc2)CC1,69.7%
22,O=C(NC1CCN(c2ncccc2F)C1)c1cccc(-n2ccnc2)c1 (stereo unspecified),-41.7%
23,COCC(=O)N[C@@H]1CN(Cc2ccc3c(c2)OCCO3)C[C@H]1O,-66.5%
24,CCC(CNC1CCN(C(C)=O)CC1)Oc1ccccc1Cl (stereo unspecified),48.8%
25,CCCC(=O)N1CC[C@@H]2[C@H](CC1)N(Cc1cccc(C)n1)CCS2(=O)=O,-82%
26,COc1ccccc1CCN1CCCC(CN(C)Cc2cc(C)n[nH]2)C1 (stereo unspecified),55.5%

row,Structure (SMILES),INHIBITION
1,c1cc(CNCc2ccc(-n3cncn3)nc2)cc(OC2CCCC2)c1,-6.1%
2,CCc1c(C)sc2c1c(N)nc(=O)n2CCCN(C)C,-147%
3,Cc1nc(CN2CC[C@H](OCC3CC3)[C@@H]2Cc2cccnc2)cs1,60.4%
4,O=C(NC1CCC1)C1=NOC2(CCN(Cc3ccco3)C2)C1 (stereo unspecified),-31.3%
5,CN1[C@@H]2CC[C@H]1CN(C(=O)c1nnc3n1CCCCC3)CC2,-58.6%
6,CS(=O)(=O)C1(C(=O)NC2CCc3nccn3C2)CCCC1 (stereo unspecified),-105%
7,Cc1nn(C)cc1CN1CCN(CC2(c3ccccc3)CC2)CC1,67.2%
8,CCn1cncc1CNC(=O)c1ccc(C2CCCN2C(=O)COC)s1 (stereo unspecified),-32.8%
9,CCC(NC(=O)CN(C)Cc1ccc(C)o1)c1ccc(C)cc1 (stereo unspecified),50.9%
10,CSc1nccc(N2CCC(NCCN3CCOCC3)CC2)n1,-47.4%
11,COc1ccc(C(=O)NCC2CCCN(C3CCOCC3)C2)c(O)c1 (stereo unspecified),-31.9%
12,c1ccc(-c2noc(CCCN3CCCC3Cn3cccn3)n2)cc1 (stereo unspecified),31.8%
13,Oc1cccc(-c2cc(C3CCN(Cc4cncnc4)C3)ccn2)c1 (stereo unspecified),-15.3%
14,CCOc1nnc(CN2CCN(CCOC)C(C)C2)s1 (stereo unspecified),1.7%
15,CC(C)c1nnc(CN2CCc3ccc(S(N)(=O)=O)cc32)o1,-105%
16,COCc1cccc(CNCc2c(C(C)C)nn(C)c2N(C)C)c1,36.5%
17,CC(=O)N1CCN(CC(C)(O)c2cccc(C(F)(F)F)c2)CC1 (stereo unspecified),-10.4%
18,CN(Cc1ccccc1F)C(C(N)=O)c1ccccc1 (stereo unspecified),-90%
19,CN(Cc1ccccc1)C(=O)CCN1C[C@H](C2CC2)[C@@H](N(C)C)C1,51.9%
20,COc1ccsc1C(=O)NC1CCN(c2cccc(F)c2)CC1,27.7%
21,N#Cc1cccc(CNc2ccc(F)cc2OCCO)c1,-11%
22,CN(C)c1nc(N)nc(CN2CCCC2c2cccs2)n1 (stereo unspecified),52%
23,O=C1NCCCC12CCN(Cc1ccc(SC3CCCCC3)o1)C2 (stereo unspecified),56.4%
